# According to PubChem BioAssay:
# Test system: Wnt5a (protein binding on small-molecule microarray)
# Assay: Wnt5a binders on small-molecule microarray, primary screen, biophysical, 635/667 nm fluorescence (AID 1142);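 also: fluorescence read at 667 nm with signal to noise per printed feature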
# Details: 635 nm fluorescence, higher = more signal
row,SMILES,composite z-score
1,CC(C)C[C@@H]1NC(=O)[C@H]2C[C@@H](C(=O)NCCCCCCNC(=O)CS)[C@@H](c3cccc(OCCO)c3)N2C1=O,1.35
2,CC(C)NC(=O)[C@@]1(Cc2ccccc2I)c2ccccc2C(=O)N(Cc2ccccc2)[C@H]1c1ccc(CO)cc1,0.107
3,O=C1O[C@H](c2ccccc2)[C@H](c2ccccc2)N2[C@H]1[C@@H](C(=O)N1CCN(c3ncccn3)CC1)[C@]1(C(=O)Nc3ccccc31)[C@H]2c1ccc(OCCO)cc1,0.505
4,COc1ccc(CCNC(=O)[C@@]2(Sc3ccc(C)cc3)CC(=O)N(Cc3ccccc3Cl)[C@@H]2c2ccc(CO)cc2I)cc1,-0.234
5,CN(C)C(=O)[C@]1(CCC(=O)OC(C)(C)C)N=C(c2ccc(OCCCO)cc2)O[C@@H]1c1ccccc1N=[N+]=[N-],0.928
6,CC(=O)NCCCC[C@@H]1NC(=O)[C@@H]2C[C@H](C(=O)NCCCCN(C)C)[C@H](c3ccc(O)cc3)N2C1=O,-0.465
7,COc1c(C)cc(-c2cc3c(c(-c4ccc(Oc5ccccc5)cc4)n2)[Si](C(C)C)(C(C)C)OC3)cc1C,0.285
8,CC(C)CNC(=O)[C@@]1(c2ccc([N+](=O)[O-])cc2)CC(=O)N(CC23CC4CC(CC(C4)C2)C3)[C@@H]1c1ccc(CO)cc1,0.239
9,Cc1ccc(F)cc1S(=O)(=O)N[C@@H]1CCN(Cc2ccc(-c3ccccc3)cc2)C1,0.116
10,CC(C)(C)OC(=O)CC[C@]1(C(=O)N2CCCCC2)N=C(c2ccc(OCCCO)cc2)O[C@H]1c1ccccc1N=[N+]=[N-],0.556
11,COC(=O)c1ccc(C(O)C2C=CC3C(=O)N(C)C(=O)C3N2NC(=O)OC(C)(C)C)o1 (stereo not given),0.565
12,CCCCCCCCCCC(O)C1C=CC2C(=O)N(Cc3ccccc3)C(=O)C2N1n1cnnc1 (stereo not given),0.418
13,CCOC(=O)C1=CC[C@@H](c2ccccc2)N(S(=O)(=O)c2ccc(C)cc2)[C@H]1C(=O)OCC,0.3
14,CCCNC(=O)[C@@]1(c2ccc([N+](=O)[O-])cc2)CC(=O)N(CC23CC4CC(CC(C4)C2)C3)[C@@H]1c1ccc(CO)cc1,0.4
15,COCCOC(=O)N1C(=O)[C@@]2(c3ccccc31)[C@H](C(=O)NC[C@H](O)c1ccccc1)[C@H]1C(=O)O[C@H](c3ccccc3)[C@H](c3ccccc3)N1[C@@H]2c1ccc(OCCO)cc1,0.788
16,CCCCC=C[C@@H](NC(=O)c1ccco1)c1ccccc1,0.143
17,CC(=O)NCCCC[C@@H]1NC(=O)[C@H]2C[C@@H](C(=O)NCCCCCC[N+](C)(C)C)[C@@H](c3cccc(OCCO)c3)N2C1=O,0.408
18,O=C(CS)NCCCCCCNC(=O)[C@H]1C[C@H]2C(=O)NCC(=O)N2[C@H]1c1ccc(O)cc1,-0.319

row,SMILES,composite z-score
1,COC(=O)[C@@]1(Cc2ccc(OC)cc2)[C@H]2c3cc(C(=O)N(C)C)n(Cc4c(OC)[nH]cc(C)c4=O)c3C[C@H]2CN1C(=O)c1ccccc1,-0.0522
2,CS(=O)(=O)CCOC(=O)C1=CC(c2ccc(CO)cc2)=CC(C2CC2)N(Cc2cc3c(cc2Br)OCO3)C=C1C(=O)OCCS(C)(=O)=O (stereo not given),0.377
3,C=CCOC(=O)[C@H]1[C@@H]2C(=O)O[C@@H](c3ccccc3)[C@@H](c3ccccc3)N2[C@@H](c2ccc(OCCOC(=O)[C@@H]3C[C@@H]4C(=O)N5CCC[C@H]5C(=O)N4[C@@H]3c3ccc(O)cc3)cc2)[C@]12C(=O)Nc1ccccc12,1.06
4,O=C1O[C@@H](c2ccccc2)[C@@H](c2ccccc2)N2[C@@H](c3ccccc3OCCO)[C@]3(C(=O)Nc4ccc(C#CC5(O)CCCCCC5)cc43)[C@@H](C(=O)Nc3nc4ccccc4s3)[C@H]12,0.555
5,COCC(=C=CC[C@@H](O)c1ccc(CO)o1)CCO,0.0507
6,CC(C)CNC(=O)[C@@H]1c2ccccc2C(=O)N(Cc2cc(C(F)(F)F)cc(C(F)(F)F)c2)[C@H]1c1ccc(CO)cc1,-0.0674
7,C=CCOC(=O)[C@H]1[C@@H]2C(=O)O[C@@H](c3ccccc3)[C@@H](c3ccccc3)N2[C@@H](c2ccc(OCCOC(=O)[C@@H]3C[C@@H]4C(=O)NCC(=O)N4[C@@H]3c3ccc(O)cc3)cc2)[C@]12C(=O)Nc1ccccc12,0.773
8,COC(=O)[C@@]1(Cc2ccccc2)[C@H]2c3cc(C(=O)N4CCCC4)n(C)c3C[C@H]2CN1C(=O)c1ccccc1,0.0131
9,CC(C)Cc1ccc(CN2CC[C@@H](NS(=O)(=O)c3ccccc3)C2)cc1,-0.353
10,CC(=O)Nc1cc(Br)ccc1C(=O)O,-0.129
11,COC(=O)[C@@]1(Cc2ccccc2N=[N+]=[N-])COC(c2ccc(OCCCO)cc2)=N1,0.193
12,NC(=O)NCC#Cc1ccc2c(c1)[C@]1(C(=O)N2)[C@H](C(=O)NC[C@H](O)c2ccccc2)[C@H]2C(=O)O[C@H](c3ccccc3)[C@H](c3ccccc3)N2[C@@H]1c1ccc(O)cc1,0.545
13,CCOC(=O)C[C@H]1[C@H](OC(=O)c2ccc(-c3ccccc3)cc2)[C@@H](NC(=O)Cc2ccc(OC)cc2)c2cc(OCCCO)ccc2N1C(=O)c1ccc2ccccc2n1,0.163
14,COc1cccc(C(=O)O[C@H]2CC[C@]3(C)C4=C(CCC3C2(C)C)[C@]2(C)CC[C@H]([C@H](C)CCCC(C)C)[C@@]2(C)CC4)c1 (stereo not given in full),0.0406
15,O=C/C=C/c1ccc2c(c1)OCO2,0.0218
16,O=C1C=CC(=O)[C@@H]2CC(COc3ccccc3)=C3[C@@H](CCc4ccccc4)OB(O)C[C@@H]3[C@H]12,0.135
17,O=C1O[C@@H](c2ccccc2)[C@@H](c2ccccc2)N2[C@@H](c3ccc(O)cc3)[C@]3(C(=O)Nc4ccc(C#CC5(O)CCCCCC5)cc43)[C@@H](C(=O)N3CCCCCCC3)[C@H]12,1.74
